Test results taken from PMC12529666, “Dysregulation of AGO2-miRNA dynamics underlies the AGO2-associated Lessel–Kreienkamp syndrome”.

B1: ACACTTCA (ssRNA)
RNA 1: GAGUUCUACAGUCCGACGAUCCCAACACACUUCACACCUGGAAUUCUCGGGUGCCAA
RNA 2: UGGAGUGUGACAAUGGUGUUUG
DNA 1: GATCGTCGGACTGTAGAACTC
DNA 2: TTGGCACCCGAGAATTCCA
modifications: constant regions annealed to DNA blockers; guide miR-122 5' phosphate
B2: ATACCTCA (ssRNA)
RNA 1: GAGUUCUACAGUCCGACGAUCCCAACAUACCUCACACCUGGAAUUCUCGGGUGCCAA
RNA 2: UGGAGUGUGACAAUGGUGUUUG
DNA 1: GATCGTCGGACTGTAGAACTC
DNA 2: TTGGCACCCGAGAATTCCA
modifications: constant regions annealed to DNA blockers; guide miR-122 5' phosphate
B3: GCATTCCA (ssRNA)
RNA 1: GAGUUCUACAGUCCGACGAUCCCAACGCAUUCCACACCUGGAAUUCUCGGGUGCCAA
RNA 2: UGGAGUGUGACAAUGGUGUUUG
DNA 1: GATCGTCGGACTGTAGAACTC
DNA 2: TTGGCACCCGAGAATTCCA
modifications: constant regions annealed to DNA blockers; guide miR-122 5' phosphate
B4: GCACCCCA (ssRNA)
RNA 1: GAGUUCUACAGUCCGACGAUCCCAACGCACCCCACACCUGGAAUUCUCGGGUGCCAA
RNA 2: UGGAGUGUGACAAUGGUGUUUG
DNA 1: GATCGTCGGACTGTAGAACTC
DNA 2: TTGGCACCCGAGAATTCCA
modifications: constant regions annealed to DNA blockers; guide miR-122 5' phosphate
B5: ACATCCCA (ssRNA)
RNA 1: GAGUUCUACAGUCCGACGAUCCCAACACAUCCCACACCUGGAAUUCUCGGGUGCCAA
RNA 2: UGGAGUGUGACAAUGGUGUUUG
DNA 1: GATCGTCGGACTGTAGAACTC
DNA 2: TTGGCACCCGAGAATTCCA
modifications: constant regions annealed to DNA blockers; guide miR-122 5' phosphate
B6: GCATTTCA (ssRNA)
RNA 1: GAGUUCUACAGUCCGACGAUCCCAACGCAUUUCACACCUGGAAUUCUCGGGUGCCAA
RNA 2: UGGAGUGUGACAAUGGUGUUUG
DNA 1: GATCGTCGGACTGTAGAACTC
DNA 2: TTGGCACCCGAGAATTCCA
modifications: constant regions annealed to DNA blockers; guide miR-122 5' phosphate
B7: ACGCCTCA (ssRNA)
RNA 1: GAGUUCUACAGUCCGACGAUCCCAACACGCCUCACACCUGGAAUUCUCGGGUGCCAA
RNA 2: UGGAGUGUGACAAUGGUGUUUG
DNA 1: GATCGTCGGACTGTAGAACTC
DNA 2: TTGGCACCCGAGAATTCCA
modifications: constant regions annealed to DNA blockers; guide miR-122 5' phosphate
B8: GCACCTCA (ssRNA)
RNA 1: GAGUUCUACAGUCCGACGAUCCCAACGCACCUCACACCUGGAAUUCUCGGGUGCCAA
RNA 2: UGGAGUGUGACAAUGGUGUUUG
DNA 1: GATCGTCGGACTGTAGAACTC
DNA 2: TTGGCACCCGAGAATTCCA
modifications: constant regions annealed to DNA blockers; guide miR-122 5' phosphate
B9: ACGTCTCA (ssRNA)
RNA 1: GAGUUCUACAGUCCGACGAUCCCAACACGUCUCACACCUGGAAUUCUCGGGUGCCAA
RNA 2: UGGAGUGUGACAAUGGUGUUUG
DNA 1: GATCGTCGGACTGTAGAACTC
DNA 2: TTGGCACCCGAGAATTCCA
modifications: constant regions annealed to DNA blockers; guide miR-122 5' phosphate
B10: ATGCTCCG (ssRNA)
RNA 1: GAGUUCUACAGUCCGACGAUCCCAACAUGCUCCGCACCUGGAAUUCUCGGGUGCCAA
RNA 2: UGGAGUGUGACAAUGGUGUUUG
DNA 1: GATCGTCGGACTGTAGAACTC
DNA 2: TTGGCACCCGAGAATTCCA
modifications: constant regions annealed to DNA blockers; guide miR-122 5' phosphate
B11: ATATCTCA (ssRNA)
RNA 1: GAGUUCUACAGUCCGACGAUCCCAACAUAUCUCACACCUGGAAUUCUCGGGUGCCAA
RNA 2: UGGAGUGUGACAAUGGUGUUUG
DNA 1: GATCGTCGGACTGTAGAACTC
DNA 2: TTGGCACCCGAGAATTCCA
modifications: constant regions annealed to DNA blockers; guide miR-122 5' phosphate
B12: GTGCTCCA (ssRNA)
RNA 1: GAGUUCUACAGUCCGACGAUCCCAACGUGCUCCACACCUGGAAUUCUCGGGUGCCAA
RNA 2: UGGAGUGUGACAAUGGUGUUUG
DNA 1: GATCGTCGGACTGTAGAACTC
DNA 2: TTGGCACCCGAGAATTCCA
modifications: constant regions annealed to DNA blockers; guide miR-122 5' phosphate
B13: GCACTCTA (ssRNA)
RNA 1: GAGUUCUACAGUCCGACGAUCCCAACGCACUCUACACCUGGAAUUCUCGGGUGCCAA
RNA 2: UGGAGUGUGACAAUGGUGUUUG
DNA 1: GATCGTCGGACTGTAGAACTC
DNA 2: TTGGCACCCGAGAATTCCA
modifications: constant regions annealed to DNA blockers; guide miR-122 5' phosphate
B14: GTATTCCA (ssRNA)
RNA 1: GAGUUCUACAGUCCGACGAUCCCAACGUAUUCCACACCUGGAAUUCUCGGGUGCCAA
RNA 2: UGGAGUGUGACAAUGGUGUUUG
DNA 1: GATCGTCGGACTGTAGAACTC
DNA 2: TTGGCACCCGAGAATTCCA
modifications: constant regions annealed to DNA blockers; guide miR-122 5' phosphate
B15: ACATTTCA (ssRNA)
RNA 1: GAGUUCUACAGUCCGACGAUCCCAACACAUUUCACACCUGGAAUUCUCGGGUGCCAA
RNA 2: UGGAGUGUGACAAUGGUGUUUG
DNA 1: GATCGTCGGACTGTAGAACTC
DNA 2: TTGGCACCCGAGAATTCCA
modifications: constant regions annealed to DNA blockers; guide miR-122 5' phosphate
B16: ATGTCCCA (ssRNA)
RNA 1: GAGUUCUACAGUCCGACGAUCCCAACAUGUCCCACACCUGGAAUUCUCGGGUGCCAA
RNA 2: UGGAGUGUGACAAUGGUGUUUG
DNA 1: GATCGTCGGACTGTAGAACTC
DNA 2: TTGGCACCCGAGAATTCCA
modifications: constant regions annealed to DNA blockers; guide miR-122 5' phosphate
B17: ACACCCTA (ssRNA)
RNA 1: GAGUUCUACAGUCCGACGAUCCCAACACACCCUACACCUGGAAUUCUCGGGUGCCAA
RNA 2: UGGAGUGUGACAAUGGUGUUUG
DNA 1: GATCGTCGGACTGTAGAACTC
DNA 2: TTGGCACCCGAGAATTCCA
modifications: constant regions annealed to DNA blockers; guide miR-122 5' phosphate
B18: ATACTTCA (ssRNA)
RNA 1: GAGUUCUACAGUCCGACGAUCCCAACAUACUUCACACCUGGAAUUCUCGGGUGCCAA
RNA 2: UGGAGUGUGACAAUGGUGUUUG
DNA 1: GATCGTCGGACTGTAGAACTC
DNA 2: TTGGCACCCGAGAATTCCA
modifications: constant regions annealed to DNA blockers; guide miR-122 5' phosphate
B19: GCACTCCG (ssRNA)
RNA 1: GAGUUCUACAGUCCGACGAUCCCAACGCACUCCGCACCUGGAAUUCUCGGGUGCCAA
RNA 2: UGGAGUGUGACAAUGGUGUUUG
DNA 1: GATCGTCGGACTGTAGAACTC
DNA 2: TTGGCACCCGAGAATTCCA
modifications: constant regions annealed to DNA blockers; guide miR-122 5' phosphate

The binders below were run against AGO2 WT (phosphosite mutant background) (Homo sapiens, UniProt Q9UKV8 1-859, S387D;S824A;S828D;S831D;S834A) (assay: RNA Bind-n-Seq (nitrocellulose filter binding and sequencing); miR-122 guide loaded in AGO2; 60 min incubation; 30 mM Tris pH 8.0, 100 mM potassium acetate, 2 mM magnesium acetate, 0.5 mM TCEP, 0.005% NP-40, 0.01 mg/ml yeast tRNA; 3 nM AGO2-miR-122, 100 nM RNA library; 60; high values mean tight binding). Conditions: protein: recombinant; tags: His6 (N-terminal, pFastBac HTA).
AGO2 WT (phosphosite mutant background), sequence (Q9UKV8 whole entry S387D/S824A/S828D/S831D/S834A): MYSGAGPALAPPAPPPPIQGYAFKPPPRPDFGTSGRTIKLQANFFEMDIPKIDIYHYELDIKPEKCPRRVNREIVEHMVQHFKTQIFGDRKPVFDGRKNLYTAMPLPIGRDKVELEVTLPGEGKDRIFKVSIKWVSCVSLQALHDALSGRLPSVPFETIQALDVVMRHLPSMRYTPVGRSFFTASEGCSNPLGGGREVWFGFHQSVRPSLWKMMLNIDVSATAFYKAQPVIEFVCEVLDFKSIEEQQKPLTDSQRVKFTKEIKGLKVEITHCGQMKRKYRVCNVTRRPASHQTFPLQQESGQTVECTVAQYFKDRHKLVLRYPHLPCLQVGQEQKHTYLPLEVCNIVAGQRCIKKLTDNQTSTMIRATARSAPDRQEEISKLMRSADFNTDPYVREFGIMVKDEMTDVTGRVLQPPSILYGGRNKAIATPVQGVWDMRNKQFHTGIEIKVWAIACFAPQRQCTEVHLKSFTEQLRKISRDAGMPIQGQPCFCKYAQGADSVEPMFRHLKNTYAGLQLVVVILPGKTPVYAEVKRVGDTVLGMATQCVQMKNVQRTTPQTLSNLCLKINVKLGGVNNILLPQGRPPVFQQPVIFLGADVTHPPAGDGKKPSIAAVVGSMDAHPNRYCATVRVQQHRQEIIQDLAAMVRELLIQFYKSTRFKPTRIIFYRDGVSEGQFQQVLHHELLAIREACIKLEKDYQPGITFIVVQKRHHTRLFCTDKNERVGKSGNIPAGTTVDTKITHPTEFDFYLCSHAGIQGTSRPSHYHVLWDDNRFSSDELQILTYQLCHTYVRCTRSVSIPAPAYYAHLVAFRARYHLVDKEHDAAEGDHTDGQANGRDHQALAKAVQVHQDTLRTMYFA
In short: (§1)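 His-tagged AGO2 was expressed in Sf9 insect cells by baculovirus, loaded with a synthetic guide RNA, and purified by Ni-NTA and a biotinylated capture oligo. Bound RNA was extracted, reverse-transcribed, barcode-amplified and Illumina-sequenced. Fold enrichment is each sequence's read fraction divided by its input-library read fraction.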

Row | Binder | binding signal
1 | B1 | 0.24 fold enrichment over input
2 | B2 | 0.138 fold enrichment over input
3 | B3 | 0.182 fold enrichment over input
4 | B4 | 0.164 fold enrichment over input
5 | B5 | 0.154 fold enrichment over input
6 | B6 | 0.165 fold enrichment over input
7 | B7 | 0.15 fold enrichment over input
8 | B8 | 0.17 fold enrichment over input
9 | B9 | 0.177 fold enrichment over input
10 | B10 | 0.186 fold enrichment over input
11 | B11 | 0.165 fold enrichment over input
12 | B12 | 0.17 fold enrichment over input
13 | B13 | 0.168 fold enrichment over input
14 | B14 | 0.18 fold enrichment over input
15 | B15 | 0.235 fold enrichment over input
16 | B16 | 0.155 fold enrichment over input
17 | B17 | 0.142 fold enrichment over input
18 | B18 | 0.136 fold enrichment over input
19 | B19 | 85.3 fold enrichment over input

What follows are binders tested against AGO2 L192P (Homo sapiens, UniProt Q9UKV8 1-859, L192P;S387D;S824A;S828D;S831D;S834A) in the same assay as above. Conditions: protein: recombinant; tags: His6 (N-terminal, pFastBac HTA).
AGO2 L192P, sequence (Q9UKV8 whole entry L192P/S387D/S824A/S828D/S831D/S834A): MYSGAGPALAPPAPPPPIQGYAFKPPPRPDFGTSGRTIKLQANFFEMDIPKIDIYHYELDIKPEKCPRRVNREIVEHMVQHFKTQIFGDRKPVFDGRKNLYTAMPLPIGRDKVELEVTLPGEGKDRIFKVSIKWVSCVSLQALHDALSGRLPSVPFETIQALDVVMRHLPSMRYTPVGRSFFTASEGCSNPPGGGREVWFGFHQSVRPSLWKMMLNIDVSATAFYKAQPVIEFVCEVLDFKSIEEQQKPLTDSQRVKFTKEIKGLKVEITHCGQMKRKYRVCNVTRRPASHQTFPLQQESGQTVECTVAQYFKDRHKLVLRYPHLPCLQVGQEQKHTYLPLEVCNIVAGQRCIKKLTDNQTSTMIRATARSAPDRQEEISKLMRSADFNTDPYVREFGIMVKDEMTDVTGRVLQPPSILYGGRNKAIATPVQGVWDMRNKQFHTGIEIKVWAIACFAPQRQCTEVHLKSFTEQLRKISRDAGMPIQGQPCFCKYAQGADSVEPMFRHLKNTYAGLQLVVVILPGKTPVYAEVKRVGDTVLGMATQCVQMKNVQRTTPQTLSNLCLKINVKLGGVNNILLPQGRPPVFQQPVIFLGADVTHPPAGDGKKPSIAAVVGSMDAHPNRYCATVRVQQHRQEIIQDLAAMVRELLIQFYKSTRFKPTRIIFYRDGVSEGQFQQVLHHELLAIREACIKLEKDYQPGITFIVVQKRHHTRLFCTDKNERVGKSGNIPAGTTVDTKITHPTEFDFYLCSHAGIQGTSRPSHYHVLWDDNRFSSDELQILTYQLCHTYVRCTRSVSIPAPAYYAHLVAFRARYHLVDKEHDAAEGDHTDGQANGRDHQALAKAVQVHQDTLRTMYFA
In short: as §1

Row | Binder | binding signal
20 | B1 | 0.941 fold enrichment over input
21 | B2 | 0.642 fold enrichment over input
22 | B3 | 0.661 fold enrichment over input
23 | B4 | 0.6 fold enrichment over input
24 | B5 | 0.641 fold enrichment over input
25 | B6 | 0.769 fold enrichment over input
26 | B7 | 0.597 fold enrichment over input
27 | B8 | 0.761 fold enrichment over input
28 | B9 | 0.659 fold enrichment over input
29 | B10 | 1.56 fold enrichment over input
30 | B11 | 0.635 fold enrichment over input
31 | B12 | 0.594 fold enrichment over input
32 | B13 | 0.562 fold enrichment over input
33 | B14 | 0.545 fold enrichment over input
34 | B15 | 1.13 fold enrichment over input
35 | B16 | 0.54 fold enrichment over input
36 | B17 | 0.6 fold enrichment over input
37 | B18 | 0.646 fold enrichment over input
38 | B19 | 60.8 fold enrichment over input

These binders were tested against AGO2 A367P (Homo sapiens, UniProt Q9UKV8 1-859, A367P;S387D;S824A;S828D;S831D;S834A) in the same assay as above. Conditions: protein: recombinant; tags: His6 (N-terminal, pFastBac HTA).
AGO2 A367P, sequence (Q9UKV8 whole entry A367P/S387D/S824A/S828D/S831D/S834A): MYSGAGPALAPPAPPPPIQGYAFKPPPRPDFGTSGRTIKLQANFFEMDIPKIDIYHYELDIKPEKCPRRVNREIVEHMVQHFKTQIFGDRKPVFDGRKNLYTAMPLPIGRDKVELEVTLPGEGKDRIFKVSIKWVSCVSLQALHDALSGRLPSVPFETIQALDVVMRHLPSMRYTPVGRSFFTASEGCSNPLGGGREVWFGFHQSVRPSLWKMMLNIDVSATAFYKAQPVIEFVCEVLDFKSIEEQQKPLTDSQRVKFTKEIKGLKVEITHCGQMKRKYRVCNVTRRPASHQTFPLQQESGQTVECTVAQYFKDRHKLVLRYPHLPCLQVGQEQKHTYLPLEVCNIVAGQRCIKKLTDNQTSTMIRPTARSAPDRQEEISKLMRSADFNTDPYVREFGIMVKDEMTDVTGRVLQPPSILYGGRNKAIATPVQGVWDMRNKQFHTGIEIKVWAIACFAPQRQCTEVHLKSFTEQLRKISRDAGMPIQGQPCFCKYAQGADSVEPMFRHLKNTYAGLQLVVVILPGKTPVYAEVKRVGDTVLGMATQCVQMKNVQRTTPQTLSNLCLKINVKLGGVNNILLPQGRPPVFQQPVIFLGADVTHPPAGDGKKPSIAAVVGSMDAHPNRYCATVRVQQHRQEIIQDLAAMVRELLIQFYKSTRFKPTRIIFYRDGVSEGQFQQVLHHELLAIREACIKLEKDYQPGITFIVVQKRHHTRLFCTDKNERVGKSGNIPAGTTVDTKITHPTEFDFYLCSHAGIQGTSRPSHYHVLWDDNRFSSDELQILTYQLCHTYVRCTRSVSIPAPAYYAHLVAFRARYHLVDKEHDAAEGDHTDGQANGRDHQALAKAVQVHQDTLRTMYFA
In short: as §1

Row | Binder | binding signal
39 | B1 | 0.66 fold enrichment over input
40 | B2 | 0.406 fold enrichment over input
41 | B3 | 0.356 fold enrichment over input
42 | B4 | 0.263 fold enrichment over input
43 | B5 | 0.325 fold enrichment over input
44 | B6 | 0.434 fold enrichment over input
45 | B7 | 0.316 fold enrichment over input
46 | B8 | 0.505 fold enrichment over input
47 | B9 | 0.413 fold enrichment over input
48 | B10 | 1.45 fold enrichment over input
49 | B11 | 0.396 fold enrichment over input
50 | B12 | 0.522 fold enrichment over input
51 | B13 | 0.306 fold enrichment over input
52 | B14 | 0.446 fold enrichment over input
53 | B15 | 0.727 fold enrichment over input
54 | B16 | 0.303 fold enrichment over input
55 | B17 | 0.25 fold enrichment over input
56 | B18 | 0.396 fold enrichment over input
57 | B19 | 86.8 fold enrichment over input

These binders were tested against AGO2 T357M (Homo sapiens, UniProt Q9UKV8 1-859, T357M;S387D;S824A;S828D;S831D;S834A) in the same assay as above. Conditions: protein: recombinant; tags: His6 (N-terminal, pFastBac HTA).
AGO2 T357M, sequence (Q9UKV8 whole entry T357M/S387D/S824A/S828D/S831D/S834A): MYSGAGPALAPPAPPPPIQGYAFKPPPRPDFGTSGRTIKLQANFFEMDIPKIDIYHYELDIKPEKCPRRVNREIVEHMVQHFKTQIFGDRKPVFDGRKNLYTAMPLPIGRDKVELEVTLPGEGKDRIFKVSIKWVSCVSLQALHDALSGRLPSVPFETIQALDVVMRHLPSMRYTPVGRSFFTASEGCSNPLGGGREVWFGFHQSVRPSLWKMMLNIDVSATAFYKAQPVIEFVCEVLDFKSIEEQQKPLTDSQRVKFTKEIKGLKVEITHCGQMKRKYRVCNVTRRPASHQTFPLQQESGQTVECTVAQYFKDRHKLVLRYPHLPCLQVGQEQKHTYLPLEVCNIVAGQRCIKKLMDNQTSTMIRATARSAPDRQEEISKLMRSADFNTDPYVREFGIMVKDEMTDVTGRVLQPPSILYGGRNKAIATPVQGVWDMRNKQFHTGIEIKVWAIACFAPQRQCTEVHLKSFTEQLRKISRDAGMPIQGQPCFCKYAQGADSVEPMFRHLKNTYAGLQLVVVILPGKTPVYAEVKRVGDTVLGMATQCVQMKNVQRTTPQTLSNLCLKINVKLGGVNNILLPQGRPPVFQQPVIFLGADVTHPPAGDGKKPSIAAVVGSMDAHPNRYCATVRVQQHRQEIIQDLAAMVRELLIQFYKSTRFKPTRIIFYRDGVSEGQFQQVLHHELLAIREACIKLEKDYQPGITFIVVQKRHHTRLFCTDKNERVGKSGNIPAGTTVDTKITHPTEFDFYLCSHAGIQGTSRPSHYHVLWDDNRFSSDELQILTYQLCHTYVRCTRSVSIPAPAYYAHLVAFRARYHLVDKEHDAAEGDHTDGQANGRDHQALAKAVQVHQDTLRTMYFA
In short: as §1

Row | Binder | binding signal
58 | B1 | 0.675 fold enrichment over input
59 | B2 | 0.575 fold enrichment over input
60 | B3 | 0.65 fold enrichment over input
61 | B4 | 0.699 fold enrichment over input
62 | B5 | 0.628 fold enrichment over input
63 | B6 | 0.679 fold enrichment over input
64 | B7 | 0.623 fold enrichment over input
65 | B8 | 0.643 fold enrichment over input
66 | B9 | 0.689 fold enrichment over input
67 | B10 | 0.527 fold enrichment over input
68 | B11 | 0.657 fold enrichment over input
69 | B12 | 0.649 fold enrichment over input
70 | B13 | 0.561 fold enrichment over input
71 | B14 | 0.623 fold enrichment over input
72 | B15 | 0.709 fold enrichment over input
73 | B16 | 0.599 fold enrichment over input
74 | B17 | 0.636 fold enrichment over input
75 | B18 | 0.62 fold enrichment over input
76 | B19 | 35.6 fold enrichment over input

The binders below were run against AGO2 F182del (Homo sapiens, UniProt Q9UKV8 1-859, S387D;S824A;S828D;S831D;S834A;del182-182) in the same assay as above. Conditions: protein: recombinant; tags: His6 (N-terminal, pFastBac HTA).
AGO2 F182del, sequence (Q9UKV8 other isoform, or with tags, fused parts or gaps S387D;S824A;S828D;S831D;S834A;del182-182): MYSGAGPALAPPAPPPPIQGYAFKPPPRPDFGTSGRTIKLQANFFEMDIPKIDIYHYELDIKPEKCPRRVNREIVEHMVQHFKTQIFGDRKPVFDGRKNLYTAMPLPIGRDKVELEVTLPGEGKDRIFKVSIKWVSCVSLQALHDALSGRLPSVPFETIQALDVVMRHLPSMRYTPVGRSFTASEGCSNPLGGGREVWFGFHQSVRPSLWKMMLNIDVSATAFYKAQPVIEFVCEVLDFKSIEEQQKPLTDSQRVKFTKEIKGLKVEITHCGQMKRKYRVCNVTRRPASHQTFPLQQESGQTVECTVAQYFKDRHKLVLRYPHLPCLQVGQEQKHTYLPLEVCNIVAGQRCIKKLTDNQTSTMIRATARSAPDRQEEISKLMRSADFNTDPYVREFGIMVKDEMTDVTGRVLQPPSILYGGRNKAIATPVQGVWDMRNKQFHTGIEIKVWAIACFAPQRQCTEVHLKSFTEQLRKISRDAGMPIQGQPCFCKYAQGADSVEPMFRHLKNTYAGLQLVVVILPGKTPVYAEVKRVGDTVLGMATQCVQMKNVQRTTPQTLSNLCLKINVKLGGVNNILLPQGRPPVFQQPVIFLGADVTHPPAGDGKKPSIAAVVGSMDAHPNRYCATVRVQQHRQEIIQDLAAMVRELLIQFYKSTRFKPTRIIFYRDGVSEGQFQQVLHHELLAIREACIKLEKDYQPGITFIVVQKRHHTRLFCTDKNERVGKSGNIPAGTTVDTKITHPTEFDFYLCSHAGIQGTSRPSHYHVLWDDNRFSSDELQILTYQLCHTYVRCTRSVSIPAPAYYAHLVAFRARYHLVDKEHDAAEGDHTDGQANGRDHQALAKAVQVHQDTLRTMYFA
In short: as §1

Row | Binder | binding signal
77 | B1 | 2.79 fold enrichment over input
78 | B2 | 1.82 fold enrichment over input
79 | B3 | 1.01 fold enrichment over input
80 | B4 | 0.666 fold enrichment over input
81 | B5 | 1.11 fold enrichment over input
82 | B6 | 1.83 fold enrichment over input
83 | B7 | 0.822 fold enrichment over input
84 | B8 | 2.01 fold enrichment over input
85 | B9 | 1.38 fold enrichment over input
86 | B10 | 1.55 fold enrichment over input
87 | B11 | 1.42 fold enrichment over input
88 | B12 | 0.604 fold enrichment over input
89 | B13 | 0.786 fold enrichment over input
90 | B14 | 0.898 fold enrichment over input
91 | B15 | 4.77 fold enrichment over input
92 | B16 | 0.697 fold enrichment over input
93 | B17 | 0.799 fold enrichment over input
94 | B18 | 1.33 fold enrichment over input
95 | B19 | 69.5 fold enrichment over input
